The values that follow come from the supplement of paper PMC6555819.

The subject of the assay is VDR:RXRa (NR concentration 270 nM, RXRa partner concentration 90 nM). Briefly: PBM binding z-score (relative to random genomic background probes); higher = stronger binding; sequences stand for … in GC…GCGATTGACAGCGTAGAATGAAGG
The protocol: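 Protein-binding microarray (Agilent 4x180K custom design, double-stranded 60-nt probes: 5' GC cap, 34-nt variable region, 24-nt constant primer region; full probe sequence given). Purified or IVT nuclear receptor:RXRα heterodimers (3:1 NR:RXRα, mostly 270:90 nM) or homodimers were incubated for 1 h in PBS with 2% milk and no ligand, then detected with Alexa488 antibodies. Fluorescence from o1-orientation probes (~5 replicates averaged) was converted to z-scores against 500 random hg19 background probes. Variable regions are seed direct-repeat (DR0–DR5) sites, all their single-nucleotide variants and half-site ablations.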
On to GCAGACAGGTGAAACGCAGGCAACTCAGGGTGGC, for which the PBM binding z-score is -0.567. The value for CGAACTAGGTCAAGGACAGGGAATCTCCGCACGC was 1.09; that for CCAGACAGGTGAGAAGGTGACTCAGCCTCGATTA was -0.0388; that for TCTTGTAGACCAATAGAGGTTAAGAAAGTGCGCT was 1.82. Consider CCTGCTAGGTCCTGGTCAGCTAATCTACAGTATG, for which the PBM binding z-score is -0.588. The value for TCTTGTGGATCAGCAGGTTAAGAAAGCTGGCCAA was 0.405; that for ATCTCTCGGTAACCAAGTTCAGTGAATGCCGAAC was 2.72. The figure for TCTTGTAGATCAATAGAGGTTGAGAAAGTGCGCT is 0.789. The value for GCTAGGAGGCCATTTGGGTCACTCAATGACGGGC was 1.83; that for CTACCAAGGTGAACAAGGTCGTCGATTACTATTC was 5.98; that for ACTATTAGTTGAGTTAGGGCAACCGATACGACGC was 0.0394. ATCTCTATGTAACAAGTTCAGTGAAAGAGAGGAC showed a PBM binding z-score of 1.26. The figure for CCTAGCAGGCCAATCTGGTTCACTCAAGGCTTGA is 0.38. As to TCTCGGAGGACACGAAGGACAGAGCTTTCCAGAG, the PBM binding z-score is -0.0596. The sequence CGAACGAGGGCATGAGTTGACAGCAAATGCCGAT displayed a PBM binding z-score of 1.2. The figure for CCTTAAGGGTCAAGGTTATAGCACGGGTGGTACG is 4.72; for CGTCCAAGGTCAATGCTAGGACAGTGAAAGCATT it is 3.83. The value for TCCGACAGGTGAAGGTAACTCAGGTACGCAGTCG was 0.225. In turn, TCGCGTAGGTTAGGGGCATTCAGAATGGCGTCGA displayed a PBM binding z-score of 0.397. CGTCCAAGGCCAAAGGTCAGTGAAGAGATGACGG showed a PBM binding z-score of 3.16.

Sequence CGAACTGGGTCATTGACAGGACAGTGAATAGTAA gave a PBM binding z-score of 2.05. Take CAGCCTAGCTCAGGGCCAGTATAGGAGGAACGTT: the PBM binding z-score was -0.907. The value for TAGCTTAGGTCATGCGGGCCAGTATAGTGTCGGC was 3.13; that for TCTCGGAGGACACGAATGTCAGAGCTTTCCAGAG was -0.117; that for CGTCCACGGTCATAGGAGGTCAGTGAAGACAGAT was 3.27. The figure for ATATGTAGGGTATCGGGTCATTCAGTTTGCGCAT is 5.05. In turn, AGAATGAGGTTATTAAGATCAGGGATTTGCGGTC registered a PBM binding z-score of 2.6.

Consider CGAACTAGGTCATCTAGGACAGTGAATACATTGA, for which the PBM binding z-score came to 3.73. The value for ACAGTCAGGTGATGAAGGTAACTCAGGCTATCAT was -0.0524. The value for ATCGAAAGGTCGAACGTGAGTATACCCACCCGAA was 2.88; that for CGTCCAAGGTCAAGGTCCGTGAAAGAGACTCGAA was 4.04; that for AGAACGAGGGCAGGCTGAGTTGATAGCAGAGTAG was 0.431.

In turn, TAGCCTAGGTCAGATCGGGCCAGTAGACGCTATA showed a PBM binding z-score of 0.169. Sequence CGTCAAAGTTCAACTAAGGTAACGAAAAGCACGC gave a PBM binding z-score of 4.64.

TCTTGTAGATCGGCAGGTTAAGAAAGCTGGCCAA registered a PBM binding z-score of 0.405. The figure for TCTCGGTGGACACGAAAGGTCAGAGCTCGACATC is 2.84. The value for ACTATTAGTTGAGAAGAGGGCAACCGATAGGTTG was 0.507; that for TCGAGTAGGTTAGGGGCTTTCAGAATGGCGTCGA was -0.3. For the sequence AATACAGGGTCACTAGGCGAGAGTAGGTACGAAT, the PBM binding z-score amounted to 4.12. On to TCAATGAGGTTAAAGATCAGGGAACGTGGCGTCG, for which the PBM binding z-score is 2.04.
